HSF-1 act – HSF-1 activators, primary screen, NIH3T3-HGL cells, MG132 stress, luminescence, single point; NIH3T3-HGL HSF-1 luciferase reporter, 8 h; 100% = twice DMSO control signal; activation, % at 9 µM; hit rate 1.7% among 300,000;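 active means mean replicate activation of at least 50% with a set share of replicates each reaching 50%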;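 further: 0% = median of the neutral control wells and 100% = twice that signal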
HSF1 inh – HSF1 inhibitors in luciferase reporter cells, primary screen, cell-based, NIH3T3, luminescence; NIH3T3-HGL HSE-luciferase, MG132-induced, luminescence 8 h; active compounds read low; AID 2098, 2009; activity change, negative = inhibition, % at 7.5 µM (by protocol); hit rate 0.77% among 300,000;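 active means more than half of replicate wells show activity change below -50%, luminescence cut by over half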;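 further: luciferase reports HSF-1 transcriptional activity via heat shock element; 0% = median of DMSO wells and -100% = zero luminescence signal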
TWEAK-Fn14 inh – inhibitors of TWEAK-Fn14 signaling, primary screen, luciferase reporter cells, uHTS; TWEAK-stimulated Fn14 reporter cells, luciferase luminescence, 8 h; hit rate 2% among 360,000; inhibition, % at 10 µM; AID 1159606, 2016; in the data active means inhibition above about 50%
LGR2 inh – inhibitors of bursicon-induced LGR2 CRE-luciferase signal, primary screen, cell-based, HEK293, CRE-luciferase reporter, bursicon stimulation. Drosophila bursicon receptor LGR2 (rickets). bursicon-stimulated, 4 h. inhibition, % at 9.99 µM. hit rate 0.35% among 380,000. AID 720647, 2013;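 active means drop in luminescence signal, shown as inhibition above about 50% in the replicate tests, limit read from the data, passing the limit was not always enough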;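 further: agonist challenge used bursicon conditioned medium at about half maximal strength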
TROY signal inh – inhibitors of TROY-driven NF-kB signaling, primary screen, Q293 LMP1-TROYcd cells, NF-kB luciferase, uHTS | Q293 LMP1-TROYcd NF-kB luciferase reporter, 4 h | hit rate 0.98% among 360,000 | inhibition, % at 10 µM;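 active means compounds whose plate-normalised and pattern-corrected inhibition of the luciferase reporter signal at the single screening dose is 50% or more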
LMP1 NFkB inh – EBV LMP1-driven NF-kappaB luciferase reporter inhibitors, primary screen, cell-based, luminescence, single point; inhibition, % at 12.5 µM; hit rate 0.69% among 350,000; LMP1-induced NF-kappaB luciferase reporter cells; in the data active means inhibition above about 41%;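 further: 0% = neutral control wells and 100% = reference inhibitor control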
Active calls of the source: *; i = inactive; u = inconclusive; x = no result shown. Compounds with a hit are over-represented: about 3.6% of the library has one in this group of screens.

SMILES	HSF-1 act	HSF1 inh	TWEAK-Fn14 inh	LGR2 inh	TROY signal inh	LMP1 NFkB inh
CN1CCc2c(sc(/N=C/c3c[nH]c4ccccc34)c2C#N)C1	-25	-29	-17	13	-2	x
C[C@@H]1CCCCO[C@@H](CN(C)C(=O)C2CCCCC2)[C@H](C)CN([C@@H](C)CO)C(=O)c2cc(NC(=O)Nc3ccc(F)cc3)ccc2O1	x	x	x	17	x	x
C[C@@H]1CN([C@@H](C)CO)C(=O)c2cc(NS(C)(=O)=O)ccc2O[C@@H]1CN(C)CC1CC1	x	x	x	1	x	x
COc1ccc(NC(=O)Cc2coc3cc(C)c(C(C)C)cc23)cc1S(=O)(=O)N1CCOCC1	-11	6	53*	12	28	5
O=C(O)C[C@H]1C=C[C@@H](NC(=O)Nc2ccccc2)[C@H](CO)O1	x	x	x	-7	x	x
O=C(Nc1nnc(-c2ccco2)s1)c1ccccc1	10	8	21	24	-71	8
O=C(Nc1cccc(S(=O)(=O)c2cccc(NC(=O)c3ccco3)c2)c1)c1ccco1	4	0	59*	-8	42	22
O=C(NCCn1cc(SCc2ccc(F)cc2)c2ccccc21)c1c(F)cccc1F	3	-3	38	18	27	1
O=C(N[C@H]1C=C[C@H](CC(=O)N2CCOCC2)O[C@H]1CO)c1ccc2c(c1)OCO2	x	x	x	-2	x	x
Cc1ncc([N+](=O)[O-])n1Cc1cccc(F)c1	0	6	70*	13	19	1
CCC(=O)N(C)/C=C1\Sc2ccccc2C1=O	-11	-5	-21	-48	12	76*
CCCNC(=O)N1[C@@H]2CN(C(=O)C3CCOCC3)c3ccccc3[C@@H]2[C@@H]1CO	x	x	x	-2	x	x
CCCNC(=O)N1CC2(C1)CN(C(=O)COC)[C@@H](CO)c1c2c2ccc(OC)cc2n1C	x	x	x	17	x	x
COc1cc(NC(=O)c2ccc3c(SCC(=O)O)c4c(nc3c2)CCC4)cc(OC)c1OC	9	4	-6	3	-21	0
O=C(C1CCCC1)N1[C@H](CO)[C@@H]2c3ccccc3NC[C@@H]21	x	x	x	4	x	x
Cc1nn(Cc2ccc(Cl)c(Cl)c2)c(C)c1NC(=O)c1sc2ccccc2c1Cl	23	18	58*	x	32	5
CC(NC(=O)Cn1ncc(Cl)c(Cl)c1=O)C12CC3CC(CC(C3)C1)C2 (configuration not stated)	-24	-35	103*	x	87*	-94
O=C(CN(CC1CCCO1)S(=O)(=O)c1ccc(S(=O)(=O)NC2CC2)cc1)Nc1ccccc1 (configuration not stated)	115*	61	-5	13	3	-11
CCn1c(=O)cc(C(=O)OC)sc1=Nc1ccc(F)c(F)c1	31	20	46	u	5	84*
Cc1ccsc1/C=N/Nc1nc2ccccc2[nH]1	803*	i	2	-65	-72	-22
COCC(=O)N1CC2(C1)[C@H](c1ccc(-c3ccccc3)cc1)[C@H](CO)N2C(=O)COC	x	x	x	9	x	x
CC(=O)NC1Sc2ccccc2N=C1c1ccccc1 (configuration not stated)	x	x	53*	-49	x	-28
COc1ccc(NC(=O)N(C)C[C@@H]2Oc3ccc(NC(=O)C4CCCCC4)cc3CC(=O)N([C@@H](C)CO)C[C@@H]2C)cc1	x	x	x	13	x	x
COc1ccc(OC)c(NC(=O)CSc2nc3ccccc3c(=O)n2CCNC(C)=O)c1	-1	0	76*	x	-16	1
COCC(=O)Nc1ccc2c(c1)[C@@H]1C[C@@H](CC(=O)OC)O[C@H](CO)[C@@H]1O2	x	x	x	-15	x	x
SMILES	HSF-1 act	HSF1 inh	TWEAK-Fn14 inh	LGR2 inh	TROY signal inh	LMP1 NFkB inh
Cc1ccc(-c2cnc3c(c2)C(=O)N([C@H](C)CO)C[C@H](C)[C@@H](CN(C)C(=O)Cc2ccccc2)O3)cc1	x	x	x	-25	x	x
CCOc1ccc(N=C(NN)c2ccc3ccccc3n2)cc1	-84	-82*	94*	u	87*	26
CCN(CC)c1ccc2nc3ccccc3[n+](CC)c2c1	-21	-13	64*	x	25	1
CCOc1cc(Br)cc(/C=N/NC(=O)c2cccnc2)c1O	-5	-3	-3	24	-15	68*
O=C(Nc1ccccc1)Nc1cc(Cl)cc(Cl)c1	16	7	41	x	51*	-4
C=C1C(=O)[C@]23C[C@H]1CCC2[C@@]1(C)C(C[C@@H]3O)[C@](C)(C(=O)O)C[C@H](O)[C@@H]1O (some centres not stated)	x	x	-9	8	-29	x
COC(=O)[C@H]1[C@H]2C[C@@H]3c4[nH]c5cc(OC)ccc5c4CCN3C[C@H]2C[C@@H](OC(=O)c2ccc(N)cc2)[C@@H]1OC	-64	-55*	-6	1	10	-3
C=C1C(=O)C2=CC1CCC(=O)C1(C)CCC(OC(C)=O)C(C)(C)C1CC2O (configuration not stated)	89*	89*	101*	103*	46	u
O=C(Nc1ccccc1)C1=C[C@H](C2CCCCC2)C[C@H](OCc2ccc(CO)cc2)O1	-6	-4	39	-28	66*	-3
N#CCCN(C(=O)Nc1ccccc1)c1ccccc1	-11	-3	-3	x	-1	-8
CCS(=O)(=O)Nc1ccc2c(c1)C(=O)N(C)[C@H]1CC[C@@H](CC(=O)NC)O[C@@H]1CO2	x	x	x	-12	x	x
C[N+](C)(C)CCN(Cc1ccc(Cl)cc1)c1ccccn1	14	12	5	x	12	-2
COc1ccc(O)c(C=Nc2cc(NC(C)=O)c(Cl)cc2Cl)c1	3	3	6	x	-14	5
Cc1csc(NC(=O)c2cn3ccccc3n2)n1	-14	-18	91*	89*	62*	68*
CC1(C)CC(N2CCN(Cc3ccccc3)CC2)=CC(=[N+]2CCCCC2)C1	-24	-5	26	11	30	15
COc1ccccc1NC(=O)CSc1c2c(nc3ccccc13)CCC2	9	13	13	-9	8	2
COc1cccc(-c2nc(NCc3ccccc3)c3ccccc3n2)c1O	33	22	20	-3	30	u
Cn1cnc(S(=O)(=O)N[C@H]2C=C[C@H](CC(=O)Nc3ccccc3)O[C@@H]2CO)c1	x	x	x	-10	x	x
N/C(=N\OC(=O)c1ccccc1Cl)c1ccccc1	26	9	43	60*	13	-43

High-throughput results: PubChem BioAssay, several laboratories
